# Results as given in the supplement of paper PMC10849652.
# Targets with a hit are over-represented here; the source holds about 7,900 in all. About 0.6% of all pairs of compound and target were hits. Unmarked numbers belong to inactive results.
# What was measured:
# Test in all cases: log2 fold change, soluble protein after heating vs DMSO (PISA); higher = thermal stabilisation; K562 cells, 10 uM, 30 min; active = over 0.2 and 3.5 SD of the protein, either way, in both replicates (recomputed)
# [1] = compound: COC1=CC=C(C=C1)CN2C=CC3=C2C=C(C=C3)C(=O)NO
# Summary of the method: (§1)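 Quantification of soluble protein used TMTpro 16plex LC-MS/MS, with channel sums equalised. Samples were the supernatant after 21,000xg for 90 min of pooled aliquots from K562 cells (2×10^6 cells/mL) treated with 10 μM compound for 30 min, heated for 3 min over 48°C-58°C, and extracted in PBS with 0.5% NP-40 at 4°C. Values, from duplicates, describe thermal stability against control samples on a log2 fold-change scale.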
# [2] = compound: CON(C)C(=O)N1N=C(c2cc(F)ccc2F)S[C@@]1(CCCN)c1ccccc1 [filanesib]
# Summary of the method: as §1
# [3] = compound: CO[C@H]1C[C@@H]2CC[C@@H](C)[C@@](O)(O2)C(=O)C(=O)N2CCCC[C@H]2C(=O)O[C@H]([C@H](C)C[C@@H]2CC[C@H](n3cnnn3)[C@H](OC)C2)CC(=O)[C@H](C)/C=C(\C)[C@@H](O)[C@@H](OC)C(=O)[C@H](C)C[C@H](C)/C=C/C=C/C=C/1C [zotarolimus]
# Summary of the method: as §1
# [4] = compound: COc1cc(C(=O)O)ccc1NC(=O)[C@@H]1N[C@@H](CC(C)(C)C)[C@](C#N)(c2ccc(Cl)cc2F)[C@H]1c1cccc(Cl)c1F [idasanutlin]
# Summary of the method: as §1
# [5] = compound: COc1cc(Nc2ncc3c(n2)-c2ccc(Cl)cc2C(c2c(F)cccc2OC)=NC3)ccc1C(=O)O [alisertib]
# Summary of the method: as §1
# [6] = compound: COc1cc2nc(-c3cc(F)ccc3O)nc(N[C@@H]3CNC[C@H]3C(C)(C)O)c2cc1OC
# Summary of the method: as §1
# [7] = compound: COc1cc2ncnc(Nc3ccc(F)c(Cl)c3)c2cc1OCCCN1CCOCC1 [gefitinib]
# Summary of the method: as §1
# [8] = compound: COc1cccc2cc(-c3nc([C@H]4CC[C@H](C(=O)O)CC4)n4ncnc(N)c34)[nH]c12
# Summary of the method: as §1
# [9] = compound: CS(=O)(=O)CCNCc1ccc(-c2ccc3ncnc(Nc4ccc(OCc5cccc(F)c5)c(Cl)c4)c3c2)o1 [lapatinib]
# Summary of the method: as §1
# [10] = compound: CS(=O)(=O)N1CCN(Cc2cc3nc(-c4cccc5[nH]ncc45)nc(N4CCOCC4)c3s2)CC1 [pictilisib]
# Summary of the method: as §1
# [11] = compound: CS(=O)(=O)c1ccc(-c2cnc(N)c(C(=O)Nc3ccccc3)n2)cc1
# Summary of the method: as §1
# [12] = compound: C[C@@H](Oc1cc(-c2cnn(C3CCNCC3)c2)cnc1N)c1c(Cl)ccc(F)c1Cl [crizotinib]
# Summary of the method: as §1
# [13] = compound: C[C@H](C1=CC=C(C=C1)C(=O)NC2=C3C=CNC3=NC=C2)N
# Summary of the method: as §1
# [14] = compound: C[C@H](Nc1ncnc2nc[nH]c12)c1cc2cccc(Cl)c2c(=O)n1-c1ccccc1 [duvelisib]
# Summary of the method: as §1
# [15] = compound: Cc1cc(Nc2cc(CN3CCOCC3)c3nc(C)c(Cc4ccc(Cl)cc4F)n3n2)n[nH]1 [gandotinib]
# Summary of the method: as §1
# [16] = compound: Cc1cc(Nc2cc(N3CCN(C)CC3)nc(Sc3ccc(NC(=O)C4CC4)cc3)n2)n[nH]1 [tozasertib]
# Summary of the method: as §1
# [17] = compound: Cc1cc(SCc2sc(-c3ccc(C(F)(F)F)cc3)nc2C)ccc1OCC(=O)O
# Summary of the method: as §1
# [18] = compound: Cc1ccc(-n2nc(C(C)(C)C)cc2NC(=O)Nc2ccc(OCCN3CCOCC3)c3ccccc23)cc1 [doramapimod]
# Summary of the method: as §1
# [19] = compound: Cc1ccc(C(=O)N(CCCN)[C@@H](c2nc3cc(Cl)ccc3c(=O)n2Cc2ccccc2)C(C)C)cc1 [ispinesib]
# Summary of the method: as §1
# [20] = compound: C[C@@H]1COCCN1C2=NC(=NC(=C2)C3(CC3)S(=O)(=O)C)C4=C5C=CNC5=CC=C4
# Summary of the method: as §1
# UniProt Q06609, sequence (Q06609 whole entry, looked up): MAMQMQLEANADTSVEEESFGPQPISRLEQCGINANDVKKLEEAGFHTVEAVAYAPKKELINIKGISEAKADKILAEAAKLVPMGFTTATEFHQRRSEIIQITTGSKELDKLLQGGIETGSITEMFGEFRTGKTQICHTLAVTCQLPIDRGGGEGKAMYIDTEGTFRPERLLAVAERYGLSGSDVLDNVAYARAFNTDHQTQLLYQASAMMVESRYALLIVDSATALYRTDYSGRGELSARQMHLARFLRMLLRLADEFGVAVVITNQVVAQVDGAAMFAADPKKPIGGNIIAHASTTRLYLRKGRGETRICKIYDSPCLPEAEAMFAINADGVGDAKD
# UniProt P51812, sequence (P51812 whole entry, looked up): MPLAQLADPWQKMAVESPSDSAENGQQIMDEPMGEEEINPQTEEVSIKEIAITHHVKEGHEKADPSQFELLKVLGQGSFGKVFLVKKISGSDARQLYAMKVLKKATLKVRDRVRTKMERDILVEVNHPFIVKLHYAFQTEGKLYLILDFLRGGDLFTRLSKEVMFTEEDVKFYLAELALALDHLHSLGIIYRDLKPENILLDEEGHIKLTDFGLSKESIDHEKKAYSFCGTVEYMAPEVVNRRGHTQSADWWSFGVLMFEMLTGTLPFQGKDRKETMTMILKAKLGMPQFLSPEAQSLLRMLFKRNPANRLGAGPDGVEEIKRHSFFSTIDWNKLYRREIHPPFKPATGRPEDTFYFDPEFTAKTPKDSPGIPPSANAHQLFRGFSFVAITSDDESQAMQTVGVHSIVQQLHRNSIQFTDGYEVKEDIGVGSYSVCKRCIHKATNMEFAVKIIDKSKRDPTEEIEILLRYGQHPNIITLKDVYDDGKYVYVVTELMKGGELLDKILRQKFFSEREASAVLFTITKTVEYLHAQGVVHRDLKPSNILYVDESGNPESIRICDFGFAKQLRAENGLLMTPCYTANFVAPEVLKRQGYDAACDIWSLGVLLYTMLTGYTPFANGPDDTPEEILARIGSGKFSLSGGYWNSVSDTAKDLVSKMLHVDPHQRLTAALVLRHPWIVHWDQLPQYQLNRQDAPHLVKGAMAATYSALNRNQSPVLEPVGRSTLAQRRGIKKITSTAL
# UniProt P18754, sequence (P18754 whole entry, looked up): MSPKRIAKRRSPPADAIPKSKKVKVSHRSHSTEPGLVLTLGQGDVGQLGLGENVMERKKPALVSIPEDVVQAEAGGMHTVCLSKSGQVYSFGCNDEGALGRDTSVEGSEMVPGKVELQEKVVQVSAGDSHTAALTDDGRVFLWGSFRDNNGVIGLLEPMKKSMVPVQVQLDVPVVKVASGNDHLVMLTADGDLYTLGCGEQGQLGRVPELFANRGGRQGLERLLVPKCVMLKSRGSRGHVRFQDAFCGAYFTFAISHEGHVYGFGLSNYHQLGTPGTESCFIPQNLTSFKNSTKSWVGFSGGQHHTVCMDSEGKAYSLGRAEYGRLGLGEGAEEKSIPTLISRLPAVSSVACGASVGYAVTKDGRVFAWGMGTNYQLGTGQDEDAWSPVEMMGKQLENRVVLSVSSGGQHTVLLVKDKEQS
# UniProt Q7Z6E9, sequence (Q7Z6E9 whole entry, looked up): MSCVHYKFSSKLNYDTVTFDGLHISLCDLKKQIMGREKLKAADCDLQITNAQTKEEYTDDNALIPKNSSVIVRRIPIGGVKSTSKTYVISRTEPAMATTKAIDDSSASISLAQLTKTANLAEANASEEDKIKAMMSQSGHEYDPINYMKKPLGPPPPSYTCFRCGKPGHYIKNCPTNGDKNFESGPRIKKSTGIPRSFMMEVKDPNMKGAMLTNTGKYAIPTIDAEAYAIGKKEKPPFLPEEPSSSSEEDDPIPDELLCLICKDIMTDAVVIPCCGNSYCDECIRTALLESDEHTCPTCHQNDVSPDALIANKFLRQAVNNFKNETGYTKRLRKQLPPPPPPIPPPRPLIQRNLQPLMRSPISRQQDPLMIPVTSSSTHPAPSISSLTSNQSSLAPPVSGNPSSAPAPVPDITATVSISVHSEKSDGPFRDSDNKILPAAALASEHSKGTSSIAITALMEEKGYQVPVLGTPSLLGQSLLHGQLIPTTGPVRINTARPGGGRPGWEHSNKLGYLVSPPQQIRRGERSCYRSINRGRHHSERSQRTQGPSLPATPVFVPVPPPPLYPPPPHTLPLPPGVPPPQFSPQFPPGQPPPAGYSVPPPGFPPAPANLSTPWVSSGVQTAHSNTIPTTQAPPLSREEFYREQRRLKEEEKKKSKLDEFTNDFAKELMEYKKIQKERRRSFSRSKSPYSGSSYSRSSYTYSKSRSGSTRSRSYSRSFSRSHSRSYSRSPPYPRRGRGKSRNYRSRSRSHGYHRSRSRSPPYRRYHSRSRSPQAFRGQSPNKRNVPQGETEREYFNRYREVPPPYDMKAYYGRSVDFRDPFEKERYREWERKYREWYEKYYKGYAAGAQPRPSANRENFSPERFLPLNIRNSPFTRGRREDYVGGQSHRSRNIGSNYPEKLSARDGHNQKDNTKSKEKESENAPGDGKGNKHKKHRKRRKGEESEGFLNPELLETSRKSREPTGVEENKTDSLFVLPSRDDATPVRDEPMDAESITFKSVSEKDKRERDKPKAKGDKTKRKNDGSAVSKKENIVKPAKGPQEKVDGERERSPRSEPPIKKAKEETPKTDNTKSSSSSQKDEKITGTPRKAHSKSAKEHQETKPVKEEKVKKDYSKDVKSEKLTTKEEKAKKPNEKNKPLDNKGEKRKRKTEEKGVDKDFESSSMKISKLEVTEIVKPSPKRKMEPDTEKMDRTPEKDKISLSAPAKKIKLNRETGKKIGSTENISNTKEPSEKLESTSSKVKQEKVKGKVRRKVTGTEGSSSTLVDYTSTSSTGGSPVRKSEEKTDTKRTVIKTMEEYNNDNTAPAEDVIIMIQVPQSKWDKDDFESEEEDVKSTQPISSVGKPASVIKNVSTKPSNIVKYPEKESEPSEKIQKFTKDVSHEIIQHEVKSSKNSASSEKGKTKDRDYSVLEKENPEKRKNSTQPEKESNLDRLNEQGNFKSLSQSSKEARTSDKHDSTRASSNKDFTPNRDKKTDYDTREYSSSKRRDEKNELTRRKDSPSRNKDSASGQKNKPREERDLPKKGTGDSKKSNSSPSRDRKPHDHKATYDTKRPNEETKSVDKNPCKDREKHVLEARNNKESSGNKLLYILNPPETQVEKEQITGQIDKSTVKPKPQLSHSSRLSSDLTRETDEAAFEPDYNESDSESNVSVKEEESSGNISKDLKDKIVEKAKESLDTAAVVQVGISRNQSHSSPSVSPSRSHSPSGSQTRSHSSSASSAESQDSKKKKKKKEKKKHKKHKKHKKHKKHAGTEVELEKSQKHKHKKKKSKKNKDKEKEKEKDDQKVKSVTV
# UniProt P78332, sequence (P78332 whole entry, looked up): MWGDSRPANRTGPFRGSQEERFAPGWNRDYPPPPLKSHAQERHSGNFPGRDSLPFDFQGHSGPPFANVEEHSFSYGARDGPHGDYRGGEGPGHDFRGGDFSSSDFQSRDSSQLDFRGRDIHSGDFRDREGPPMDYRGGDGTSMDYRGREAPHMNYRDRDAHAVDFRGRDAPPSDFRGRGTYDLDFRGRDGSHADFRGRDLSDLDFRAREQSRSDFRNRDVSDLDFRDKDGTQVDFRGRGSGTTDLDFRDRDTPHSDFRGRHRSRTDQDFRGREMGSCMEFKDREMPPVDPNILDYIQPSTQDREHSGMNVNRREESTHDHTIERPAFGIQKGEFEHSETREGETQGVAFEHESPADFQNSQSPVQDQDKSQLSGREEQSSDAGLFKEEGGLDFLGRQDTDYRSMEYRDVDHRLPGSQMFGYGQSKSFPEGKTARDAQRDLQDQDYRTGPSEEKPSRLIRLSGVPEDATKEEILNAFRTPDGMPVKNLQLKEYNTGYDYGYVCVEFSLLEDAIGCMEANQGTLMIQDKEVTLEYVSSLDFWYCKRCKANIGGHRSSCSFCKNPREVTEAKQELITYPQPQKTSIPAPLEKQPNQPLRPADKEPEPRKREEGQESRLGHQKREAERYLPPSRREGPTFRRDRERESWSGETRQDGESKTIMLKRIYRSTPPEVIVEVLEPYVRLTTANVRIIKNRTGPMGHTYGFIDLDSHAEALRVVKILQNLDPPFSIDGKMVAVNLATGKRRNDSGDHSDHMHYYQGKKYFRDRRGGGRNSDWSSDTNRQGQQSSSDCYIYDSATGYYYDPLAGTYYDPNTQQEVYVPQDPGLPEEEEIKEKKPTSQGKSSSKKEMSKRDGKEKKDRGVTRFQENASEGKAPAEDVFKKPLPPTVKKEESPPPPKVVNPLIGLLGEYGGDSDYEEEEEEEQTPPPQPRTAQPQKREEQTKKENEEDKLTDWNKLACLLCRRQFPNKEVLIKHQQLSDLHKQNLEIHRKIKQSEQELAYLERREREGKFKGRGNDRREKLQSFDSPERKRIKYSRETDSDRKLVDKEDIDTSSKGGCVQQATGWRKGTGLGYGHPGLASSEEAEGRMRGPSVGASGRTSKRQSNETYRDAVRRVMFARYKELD
# UniProt Q7L099, sequence (Q7L099 whole entry, looked up): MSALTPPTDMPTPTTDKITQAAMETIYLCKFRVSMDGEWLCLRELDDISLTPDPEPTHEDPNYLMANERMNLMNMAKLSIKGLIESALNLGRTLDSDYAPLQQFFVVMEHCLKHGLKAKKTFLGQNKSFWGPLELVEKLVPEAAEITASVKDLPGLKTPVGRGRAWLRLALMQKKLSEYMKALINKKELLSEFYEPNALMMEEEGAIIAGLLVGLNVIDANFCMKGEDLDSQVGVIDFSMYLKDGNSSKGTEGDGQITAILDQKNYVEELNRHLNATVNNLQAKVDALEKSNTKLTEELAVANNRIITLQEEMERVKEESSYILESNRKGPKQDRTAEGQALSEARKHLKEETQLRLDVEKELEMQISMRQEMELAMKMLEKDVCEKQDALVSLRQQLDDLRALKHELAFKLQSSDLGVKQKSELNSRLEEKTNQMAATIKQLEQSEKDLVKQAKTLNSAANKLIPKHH
Target,log2 fold change [1],log2 fold change [2],log2 fold change [3],log2 fold change [4],log2 fold change [5],log2 fold change [6],log2 fold change [7],log2 fold change [8],log2 fold change [9],log2 fold change [10],log2 fold change [11],log2 fold change [12],log2 fold change [13],log2 fold change [14],log2 fold change [15],log2 fold change [16],log2 fold change [17],log2 fold change [18],log2 fold change [19],log2 fold change [20]
RBM6 (UniProt P78332),0.044,-0.067,0.064,0.101,-0.431,-0.02,-0.007,0.005,0.121,-0.044,0,0.148,0.013,-0.154,-0.043,-0.094,-0.183,0.032,,
RUFY3 isoform 3 (UniProt Q7L099),-0.06,0.053,0.003,-0.108,0.155,0.045,0.08,-0.122,-0.01,0.018,0.017,0.007,-0.085,-0.073,-0.012,0.002,0.617 (active),-0.057,-0.048,
RAD51 (UniProt Q06609),-0.057,0.003,-0.034,-0.072,0.041,-0.022,-0.07,0.012,-0.024,-0.02,0.005,-0.061,-0.019,0.108,0.01,-0.026,-0.005,-0.025,-0.009,-0.079
RPS6KA3 (UniProt P51812),-0.013,0,0.033,-0.008,,-0.221,-0.033,0.013,0.011,-0.011,0.023,-0.107,-0.177,0.02,-0.019,0.103,0.032,-0.066,-0.017,0.024
RCC1 isoform 2 (UniProt P18754),0.106,-0.058,0.083,0,0.022,-0.038,0.087,0.021,0,-0.005,0.418 (active),-0.032,-0.04,0.158,-0.1,-0.002,0.154,-0.008,-0.007,0.13
RBBP6 (UniProt Q7Z6E9),0.101,0.468 (active),-0.052,0.089,0.044,-0.099,-0.02,0.146,0.101,0.016,-0.117,-0.158,0.072,,-0.066,0.03,,0.012,0.168,-0.036
RPS4X (UniProt P62701),-0.059,0.314,-0.001,0.148,-0.099,-0.038,-0.048,-0.222,0.102,-0.155,-0.027,0.021,0.333,-0.211,0.264,0.039,-0.023,0.18,-0.141,-0.378
SCO2 (UniProt O43819),-0.078,0.039,0.057,-0.099,-0.103,-0.097,,0.117,0,-0.015,0.062,-0.106,-0.016,0.14,0.026,0,0.061,-0.031,-0.134,0.05
